HT1080 IDH1KD tx: toxicity to HT-1080 IDH1 knockdown cells (counter line) | HT-1080 IDH1 knockdown viability, ATP luminescence, 48 h | Potency, µM (titrated, usually from 46.1 µM), for the others: top-dose activity, negative = toxicity, most hits filed as cytotoxic | 360,000 compounds, 2% hits | AID 686971;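 further: potency means the concentration at half of the fitted maximal effect; 0% = DMSO wells and -100% = cell-free medium wells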
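After a 2 h attachment period, IDH1KD HT-1080 cells took pin-transferred compound for 48 h at 37 °C; ATP-based luminescence after 10 min room-temperature reagent incubation reported viability.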
DT40 TDP1 no CPT: qHTS for Inhibitors of human tyrosyl-DNA phosphodiesterase 1 (TDP1): qHTS in cells in absence of CPT | 420,000 compounds, 15% hits | AID 686978, 2013 | Potency, µM (highest dose often 46.2 µM), without a hit: at the highest dose activity change, negative = growth inhibition, hits mostly inhibitors | DT40 Tdp1-/- hTDP1 cells, no CPT, ATP luminescence, 48 h; further: potency means the concentration at half of the fitted maximal effect; nearly all actives have a fitted effect of over 55% in size
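Readout: luminescence from CellTiter-Glo after 30 min in the dark at RT. Cells: DT40 Tdp1-/- with stable hTDP1, 400/well. Exposure: compounds alone, ≥48 hr, 37 °C.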
TDP1 cell CPT: DT40-hTDP1 cell growth loss with CPT; 420,000 compounds, 12% hits; Potency, µM (doses to about 46.2 µM), for inactives: at the highest dose activity change, negative = growth inhibition, most hits filed as inhibitors; AID 686979; chicken DT40 Tdp1-/-;hTDP1 cells + 20 nM CPT, ATP luminescence, 48 h; further: potency means the concentration at half of the fitted maximal effect; nearly all actives have a fitted effect of over 55% in size
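Cell growth measured by CellTiter-Glo luminescence after a minimum 48 h, 37 C compound exposure with 20 nM CPT in Tdp1-knockout DT40 cells stably expressing hTDP1, seeded 400/well; qHTS titration format.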
IL-1B inflam inh: inflammasome signaling inhibition, IL-1 beta readout; THP-1 LPS/ATP IL-1B secretion, AlphaLISA, 16 h; active compounds read low; 360,000 compounds, 4.7% hits; activity change, % at 57.5 µM; AID 743279; in the data active means activity change below about -50%; inconclusive means mostly about -30% to -49%
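Secreted IL-1B measured by AlphaLISA bead assay after 16 h compound exposure of THP-1 cells; compounds (final up to 57.5 uM) added 1 h before LPS (250 ng/mL) and ATP (1.25 mM) stimulation; lower signal means less secretion.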
HT1080NT lethal: kills 2HG-producing HT-1080-NT fibrosarcoma cells | 360,000 compounds, 1.6% hits | HT-1080-NT fibrosarcoma viability, CellTiter-Glo ATP luminescence, 48 h | AID 686970 | Potency, µM (titrated, usually from 46.1 µM), for the others: at the top dose activity, negative = less viability, most hits filed as cytotoxic;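 further: NT is the 2HG producing partner of a matched IDH1 knockdown line; potency means the concentration at half of the fitted maximal effect; 0% = DMSO-treated cells and -100% = media-only wells without cells; nearly all actives have a fitted effect of over 55% in size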
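HT-1080-NT; 750 cells/well; 5% FBS RPMI; 48 h compound, 37 degrees C; CellTiter-Glo luminescence; curve fitting and curve-class assignment.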
The depositor's hits bear a star; [ ] = another dose, or the depositor's remark. Sampled rows, rich in hits. Any-hit rate of the full collection: about 19%. Unless noted, the call rests on the fitted dose curve; in most records, active means well fitted curve in the direction sought with a large enough effect; inconclusive means small, poorly fitted or top-dose-only effect, or another doubt; inactive means no such curve, though single readings can be large; an effect the other way counts as inactive or inconclusive. Unless noted, on the % scale 0 is the no-effect control and ±100 the full control effect.

For Cc1cc(C)cc(-n2c(C)cc(/C=N/NC(=O)c3ccncc3)c2C)c1 the results were HT1080 IDH1KD tx -19%, DT40 TDP1 no CPT -22%, TDP1 cell CPT -6%, IL-1B inflam inh 2 and HT1080NT lethal -30%.
COc1cc(NC2=CC(=O)CC(C)(C)C2)cc(OC)c1 was read as HT1080 IDH1KD tx 8%[9.24 µM], DT40 TDP1 no CPT -7%, TDP1 cell CPT inconclusive, IL-1B inflam inh 15 and HT1080NT lethal 5%.
For O=[N+]([O-])c1ccccc1C=NNC(=S)NN=Cc1ccccc1[N+](=O)[O-] the results were HT1080 IDH1KD tx inconclusive, DT40 TDP1 no CPT 3.3µM*, TDP1 cell CPT 6.5µM*, IL-1B inflam inh -7 and HT1080NT lethal inconclusive.
For Fc1ccccc1Cn1c(-c2ccccc2)nc2ccccc21 the results were DT40 TDP1 no CPT 7.3µM* and TDP1 cell CPT inconclusive.
`CC1COC(=C2C(=O)OCC2C)C1` (centres undefined) gave HT1080 IDH1KD tx 10%, DT40 TDP1 no CPT 4%, TDP1 cell CPT 3%, IL-1B inflam inh 20 and HT1080NT lethal 8%.
Screening Oc1c(C(c2cccs2)N2CCN(c3cccc(Cl)c3)CC2)sc2ncnn12 (centres undefined) returned HT1080 IDH1KD tx -14%, DT40 TDP1 no CPT 23µM*, TDP1 cell CPT inconclusive, IL-1B inflam inh inconclusive and HT1080NT lethal -1%.
For COC(/C(=N/O)c1ccc(Cl)cc1)c1ccccc1 (centres undefined) the results were HT1080 IDH1KD tx inconclusive, DT40 TDP1 no CPT 23µM*, TDP1 cell CPT inconclusive, IL-1B inflam inh -15 and HT1080NT lethal inconclusive.
CCc1cc(C(=O)NNC(=O)CCN2CCN(c3ccccc3)CC2)sc1C was read as HT1080 IDH1KD tx -3%, DT40 TDP1 no CPT 15%, TDP1 cell CPT 6%, IL-1B inflam inh -4 and HT1080NT lethal -5%.
For CCC1CCCCN1CCCNC(=O)C1CCCN(c2ncnc3c2nc2n3CCCCC2)C1 (centres undefined) the results were HT1080 IDH1KD tx 5%, DT40 TDP1 no CPT 12%, TDP1 cell CPT -17%, IL-1B inflam inh 7 and HT1080NT lethal 1%.
`O=c1c(CCc2ccccc2)nc2cnc(N3CCNCC3)nc2n1Cc1ccc(F)cc1` gave DT40 TDP1 no CPT inconclusive and TDP1 cell CPT 1µM*.
COC(=O)C1=CN(c2ccc(N3CCOCC3)cc2)C(N)=C(C#N)C1c1ccc(-c2ccccc2)cc1 (centres undefined) was read as HT1080 IDH1KD tx -23%, DT40 TDP1 no CPT 5.8µM*, TDP1 cell CPT 7.3µM*, IL-1B inflam inh 7 and HT1080NT lethal -2%.
`COc1ccc(C(=O)Nn2c(SCC(=O)NC3CCCCC3)nc3ccccc3c2=O)cc1` gave HT1080 IDH1KD tx -21%, DT40 TDP1 no CPT -15%, TDP1 cell CPT 2%, IL-1B inflam inh inconclusive and HT1080NT lethal inconclusive.
For COc1cccc(OCc2cc(/C=N/Nc3ccc(C(=O)O)cc3)ccc2OC)c1 the results were HT1080 IDH1KD tx inconclusive, DT40 TDP1 no CPT 21µM*, TDP1 cell CPT 21µM*, IL-1B inflam inh 19 and HT1080NT lethal 21µM*.
Screening COC(=O)c1ccc(Cn2c(C)c(C(=O)NCc3ccc([N+](=O)[O-])cc3)sc2=O)o1 returned HT1080 IDH1KD tx -22%, DT40 TDP1 no CPT inconclusive, TDP1 cell CPT inconclusive, IL-1B inflam inh -3 and HT1080NT lethal 0%.
Screening COC(=O)c1sccc1-n1cccc1C(=O)C(=O)N1CCCC1 returned HT1080 IDH1KD tx 19%, DT40 TDP1 no CPT -16%, TDP1 cell CPT -3%, IL-1B inflam inh 8 and HT1080NT lethal 11%.
Screening COc1cc(=O)n(C)c2ccccc12 returned HT1080 IDH1KD tx 14%, DT40 TDP1 no CPT -2%, TDP1 cell CPT 5%, IL-1B inflam inh -1 and HT1080NT lethal -3%.
For CCN(Cc1cnn(C)c1)C(=O)c1cc(COc2cc(C)c(Cl)c(C)c2)on1 the results were HT1080 IDH1KD tx -26%, DT40 TDP1 no CPT inconclusive, TDP1 cell CPT inconclusive, IL-1B inflam inh -3 and HT1080NT lethal inconclusive.
O=C(C1CCN(S(=O)(=O)c2cccs2)CC1)N1CCCCC1 was read as HT1080 IDH1KD tx -4%, DT40 TDP1 no CPT 0%, TDP1 cell CPT -3%, IL-1B inflam inh 33 and HT1080NT lethal 0%.
COc1cc2c(cc1OC)C(O)=CC(=O)C2=O was read as HT1080 IDH1KD tx -22%, DT40 TDP1 no CPT -26%, TDP1 cell CPT -14%, IL-1B inflam inh -8 and HT1080NT lethal inconclusive.
CCSc1nc2sc3c(c2c(=O)n1-c1ccccc1C)CCN(C)C3 was read as HT1080 IDH1KD tx 2%, DT40 TDP1 no CPT 29µM*, TDP1 cell CPT inconclusive, IL-1B inflam inh -18 and HT1080NT lethal -1%.
`COc1ccc(Cl)cc1NC(=O)CSc1nc(Nc2ccccc2)nc(N2CCOCC2)n1` gave HT1080 IDH1KD tx -22%, DT40 TDP1 no CPT 18µM*, TDP1 cell CPT inconclusive, IL-1B inflam inh -15 and HT1080NT lethal -19%.
`C=CCN=C(NC#N)SCc1ccccc1Cl` gave HT1080 IDH1KD tx -1%, DT40 TDP1 no CPT -22%, TDP1 cell CPT -12%, IL-1B inflam inh -16 and HT1080NT lethal -5%.
COc1ccc(Cl)cc1NC(=O)C/C(C)=N/NC(=O)Cc1ccccc1 was read as HT1080 IDH1KD tx -16%, DT40 TDP1 no CPT -4%, TDP1 cell CPT -3%, IL-1B inflam inh -11 and HT1080NT lethal -18%.
COc1cccc(CNc2sc3c(c2C(=O)Nc2ccc(OC)cc2OC)CCC3)c1 was read as DT40 TDP1 no CPT 21µM* and TDP1 cell CPT 13µM*.
Screening COc1ccc(-c2c(-c3cc(OC)cc(OC)c3)n(C)c3ccc(-c4ccc5c(c4)OCCO5)cc23)cc1 returned HT1080 IDH1KD tx 5%, DT40 TDP1 no CPT inconclusive, TDP1 cell CPT -25%, IL-1B inflam inh 5 and HT1080NT lethal 7%.
`NC1(CO)COC(c2ccccc2)OC1` (centres undefined) gave HT1080 IDH1KD tx 6%, DT40 TDP1 no CPT -1%, TDP1 cell CPT 1%, IL-1B inflam inh -15 and HT1080NT lethal 5%.
Screening COc1ccc(CNC(=O)c2sc(=O)n(Cc3cc(C(C)=O)ccc3OC)c2C)cc1 returned HT1080 IDH1KD tx 9%, DT40 TDP1 no CPT 13µM*, TDP1 cell CPT 23µM*, IL-1B inflam inh -9 and HT1080NT lethal 3%.
Cc1cc(NC(=O)c2cnn3c(C(F)F)cc(-c4ccccc4)nc23)no1 was read as HT1080 IDH1KD tx 6%, DT40 TDP1 no CPT 9.2µM*, TDP1 cell CPT 15µM*, IL-1B inflam inh -12 and HT1080NT lethal -3%.
CCc1cccc(NC(=O)C2CCN(S(=O)(=O)c3cccc(-c4noc(C)n4)c3)CC2)c1 was read as DT40 TDP1 no CPT 21µM* and TDP1 cell CPT inconclusive.
